PubChem BioAssay
Unmarked numbers belong to inactive results. How the calls were made is not given here.

molecular target: Pantothenate synthetase (Mycobacterium tuberculosis (strain ATCC 25618 / H37Rv)) (UniProt P9WIL5); experiment: Recombinant Mtb pantothenate synthetase (PanC) inhibitors, coupled enzyme, confirmatory (AID 375); settings: coupled enzyme assay; at 10 µM, active compounds read high;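 further: 0% = full reaction with vehicle and 100% = no enzyme background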
Sequence (P9WIL5 whole entry, looked up): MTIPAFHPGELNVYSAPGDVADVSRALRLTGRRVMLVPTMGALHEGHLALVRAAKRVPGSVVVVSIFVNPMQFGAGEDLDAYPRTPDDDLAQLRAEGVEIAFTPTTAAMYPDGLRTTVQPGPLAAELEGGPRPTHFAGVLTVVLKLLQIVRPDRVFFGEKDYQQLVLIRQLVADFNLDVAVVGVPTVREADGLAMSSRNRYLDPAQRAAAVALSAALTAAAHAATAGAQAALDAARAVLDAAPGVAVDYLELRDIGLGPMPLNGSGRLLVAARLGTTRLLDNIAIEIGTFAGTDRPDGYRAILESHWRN

| Compound | inhibition |
| --- | --- |
| COc1ccc(NC(=O)N2CCN(c3nc(-c4cccc(OC)c4)cs3)CC2)cc1 | 0% |
| O=C(Nc1ccon1)c1cc(-c2ccccc2)nc2ccccc12 | 0% |
| C/C(N)=C(/C#N)C(=O)COC(=O)CCSc1ccccc1 | 0% |
| COc1cccc(-n2nnnc2SCC(=O)NCc2ccco2)c1 | 0% |
| O=C1CN(C(=O)CN2CCCC2)C(c2ccccc2)c2cc(Br)ccc2N1 (configuration not stated) | 0% |
| Cc1cc(C)nc(N2CCCC(C(=O)Nc3nc4ccc(S(C)(=O)=O)cc4s3)C2)n1 (configuration not stated) | 4% |
| CCCc1ccc(S(=O)(=O)NCCc2ccncc2)cc1 | 0% |
| CNC(=O)CC(C(=O)O)c1ccc(OCC(C)C)cc1 (configuration not stated) | 1% |
| O=C(CCNS(=O)(=O)c1cccc2nsnc12)Nc1ccc2c(c1)OCCO2 | 0% |
| CCOC(=O)N1CCC(NC(=O)c2ccc3nc(N4CCOCC4)sc3c2)CC1 | 5% |
| CCn1c(=N)n(CC(O)c2ccco2)c2ccccc21 (configuration not stated) | 0% |
| CCOc1ccccc1NS(=O)(=O)c1c(C)noc1C | 0% |
| Cc1n[nH]c(C)c1S(=O)(=O)N1CCCCCC1 | 0% |
| O=C(CCSc1ccccc1)Nc1ccc(S(=O)(=O)N2CCOCC2)cc1 | 7% |
| COc1ccc(-c2ccc(-c3noc(-c4cccs4)n3)c(OC)n2)cc1 | 0% |
| O=C(Nc1sc2c(c1C(=O)NCc1ccco1)CCCC2)c1ccc2c(c1)OCO2 | 1% |
| OC(CN1CCN(c2ccccc2)CC1)c1ccc2c(c1)CCN2 (configuration not stated) | 0% |
